Consider ten molecules from PubChem BioAssay (NCATS).

Inconclusive results are not listed. Calls of active or inactive are those of the source. Unless noted, calls follow the shape of the dose curve; as a rule, active = well fitted curve in the direction sought with a large enough effect; inconclusive = small, poorly fitted or top-dose-only effect, or another doubt; inactive = no such curve, though single readings can be large; an effect the other way counts as inactive or inconclusive.

Test [1] can be described thus: qHTS assay for small molecule agonists of the antioxidant response element (ARE) signaling pathway (AID 651741; active = well fitted activation curve with a large enough effect in the signal ratio; the % refers to the signal ratio; also: potency is read from the fitted curve at half-maximal effect; as to activation: % of control where 0% means no effect). Put shortly:
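Agonist activity is measured as ARE-driven beta-lactamase expression in a stable HepG2 reporter line, using 16 h compound treatment at 37 C and a FRET substrate fluorescence readout after 2 h.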
Background: Quantitative high-throughput screening tests each substance at several concentrations.

Test [2] can be described thus: qHTS assay for small molecule activators of the p53 signaling pathway (AID 651743; active = well fitted activation curve with a large enough effect in the signal ratio, not every such curve was filed as active; the % refers to the signal ratio; also: % of control where 0% means no effect). Particulars: HCT-116 p53RE-bla, beta-lactamase FRET ratio, 16 h; activation: stronger effect = higher value. Put shortly:
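A beta-lactamase reporter under p53 response element control, stably carried by HCT-116 cells, reported pathway activation. Test compounds were applied for 16 hours at 37 C, and fluorescence was measured 2 hours after adding the B/G FRET substrate.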

Test [3] is described as follows: qHTS Assay for Identification of Small Molecule Antagonists for NFkB Signaling Pathway. (AID 624479; calls by dose curve;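 also: pathway stimulated with TNF alpha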; also: potency is read from the fitted curve at half-maximal effect).
The nature of test [4]: Cell Proliferation Assay against the TMD8 Cell Line (Caspase readout at 16 hrs) (AID 651712). Also: potency is read from the fitted curve at half-maximal effect. Put shortly:
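Caspase-Glo luminescence measured apoptosis after a 16 h, 37 C compound exposure of TMD8 cells (500 cells/well, 5% FBS RPMI). DMSO set 0% and bortezomib at 9.2 uM final set 100% activity.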

A short description of test [5]: Cell Proliferation Assay against the TMD8 Cell Line (Caspase readout at 8 hrs) (AID 651713). Also: potency is read from the fitted curve at half-maximal effect. Put shortly:
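Luminescent caspase 3/7 assay; TMD8 cells, 8 h treatment at 37C, 5% CO2. Normalisation: DMSO 0%, 9.2 uM bortezomib 100%.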

Test [6] in a line: qHTS Assay for Identification of Small Molecule Agonists for NFkB Signaling Pathway. (AID 624478).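 Also: compounds tested together with TNF alpha at its EC50 of 10 pM; 0% is about no effect.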 Put shortly: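 Assay medium contained 0.5% FBS and 10 mM HEPES pH 7.3. Compounds were added together with TNF alpha (10 pM final), incubated 5 h at 37 C, and the beta-lactamase signal was measured fluorometrically.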
The nature of test [7]: Cell Proliferation Assay against the HBL1 Cell Line (AID 651646).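 Also: cells exposed to compound for 48 h before reading.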 Particulars: HBL1 DLBCL cells; at 46.1 µM (top of the series) unless noted. In short, it runs like this:
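CellTiter-Glo luminescence after 48 h compound exposure at 37C gives percent activity, with DMSO as 100% and 9.2 uM bortezomib final as 0%. Cells: 500 log-phase HBL1 per well, RPMI plus 5% FBS.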

Regarding `Nc1ccc(N=Nc2ccccc2)cc1`, in test [1], the Potency is 27.3 µM (active). Further, the activation in test [2] was -2.42% (inactive).

In the case of `CC(C)(C)c1[nH]cnc1C=c1[nH]c(=O)c(=Cc2ccccc2)[nH]c1=O`, the figures for the Potency in test [3], in test [4] and in test [5] were 16.8 µM (active), 0.0235 µM (active) and 0.059 µM (active), respectively.

For the molecule `O=C(Oc1ccc([N+](=O)[O-])cc1)N1CCC(C(O)(c2ccc3c(c2)OCO3)c2ccc3c(c2)OCO3)CC1`, the molecule was called inactive in test [6]. Also, the Potency result in test [3] and in test [5] was “inactive” each time. Moreover, the viability, percent of control in test [7] stood at 72%.

With `Cc1c(C(=O)Nc2cccc(C(F)(F)F)c2)cc(-c2ccccc2)n1CCCN1CCOCC1`, the molecule was classed as inactive in test [6]. Besides, the viability, percent of control in test [7] came out at 18.7%.

For `Cc1nc2cnc3ccc(C#Cc4cccnc4)cc3c2n1-c1ccc(C(C)(C)C#N)cc1`, the Potency in test [3] was 18.8 µM (active).

For the molecule `C1=CCOCc2cc(ccc2OCCN2CCCC2)Nc2nccc(n2)-c2cccc(c2)OCC1`, the Potency in test [3] is 0.943 µM (active).

As for `CC[C@H](CO)Nc1nc(NCc2ccccc2)c2ncn(C(C)C)c2n1`, the Potency in test [3] was 11.9 µM (active).

Take `COc1cc2c(cc1O)CC[C@@H]1[C@@H]2CC[C@]2(C)[C@@H](O)CC[C@@H]12`: the viability, percent of control in test [7] came out at 37.3%.

`O=C(O)C(Cl)Cl`: the Potency entry in test [1] is “inactive”.

For the molecule `CCOc1ccc(Nc2nc(-c3c(C)nc4ccccn34)cs2)cc1`, the Potency in test [3] is 0.335 µM (active).
